# High-throughput results (PubChem BioAssay)
# HT1080 IDH1KD tx: kills HT-1080 cells with IDH1 knockdown | HT-1080 IDH1 knockdown viability, ATP luminescence, 48 h | Potency, µM (series often up to 46.1 µM), without a hit: top-dose activity, negative = toxicity, most hits filed as cytotoxic | 2% of 360,000 active | AID 686971;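 also: 0% = DMSO wells and -100% = cell-free medium wells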
#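 After a 2 h attachment period, IDH1KD HT-1080 cells took pin-transferred compound for 48 h at 37 °C; ATP-based luminescence after 10 min room-temperature reagent incubation reported viability.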
# ATXN2 expr inh: reduces ATXN2 reporter expression in HEK-293 cells; Potency, µM (highest dose often 57 µM), inactives show top-dose activity change, negative = inhibition, most hits filed as inhibitors; 0.72% of 360,000 active; AID 1745845; HEK-293 ATXN2-luciferase reporter, luminescence, 24 h; also: % is scaled to controls: 0 for no effect and ±100 for the full control effect; nearly all actives have a fitted effect of over 55% in size
#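 ATXN2-luciferase reporter cells (luciferase flanked by upstream and downstream ATXN2 gene portions) were treated 24 h at 37 °C with compounds at up to 57 uM. SteadyGlo luminescence gave expression; GF-AFC fluorescence gave viability.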
# KB-V1 MDR tox: KB-V1 MDR subline cytotoxicity; 3.4% of 400,000 active; Potency, µM (titrated, usually from 46.1 µM), usual class: cytotoxic; KB-V1 MDR cells viability, CellTiter-Glo, 72 h; also: % is scaled to controls: 0 for no effect and ±100 for the full control effect; nearly all actives have a fitted effect of over 60% in size
#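 Potencies derive from concentration-effect curves fitted to normalized luminescence (CellTiter-Glo) of KB-V1 cells treated for 72 h at 37 degrees C in phenol-red-free DMEM containing 10% FBS.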
# HT1080NT lethal: kills 2HG-producing HT-1080-NT fibrosarcoma cells; Potency, µM (series often up to 46.1 µM), inactives show top-dose activity, negative = less viability, hits mostly cytotoxic; 1.6% of 360,000 active; HT-1080-NT fibrosarcoma viability, CellTiter-Glo ATP luminescence, 48 h;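 also: NT is the 2HG producing partner of a matched IDH1 knockdown line; 0% = DMSO-treated cells and -100% = media-only wells without cells; nearly all actives have a fitted effect of over 55% in size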
#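 Toxicity toward the 2HG-producing NT line was scored as %Activity, normalised to DMSO and no-cell wells, from CellTiter-Glo luminescence after 48 hours' treatment.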
# ATXN viability: cell viability loss in ATXN counter-screen; 0.49% of 400,000 active; AID 651635; Potency, µM (top dose mostly 56.7 µM), actives largely listed as cytotoxic; S2 cells (HEK-293 line with an ATXN2-luciferase reporter) viability, CellTiter-Fluor protease fluorescence, 24 h; also: nearly all actives have a fitted effect of over 40% in size
# KB-3-1 tox: kills parental KB-3-1 adenocarcinoma cells; Potency, µM (doses to about 46.1 µM), usual class: cytotoxic; AID 1347075; KB-3-1 viability, CellTiter-Glo ATP luminescence, 72 h; 1.4% of 400,000 active; also: % is scaled to controls: 0 for no effect and ±100 for the full control effect; nearly all actives have a fitted effect of over 60% in size
#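 Using CellTiter-Glo luminescence, growth of non-resistant KB-3-1 adenocarcinoma cells is assessed 72 h after pin-tool compound addition at 37 °C. Normalized responses across the concentration series yield fitted curves.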
# The depositor's hits bear a star; i = inactive; ? = inconclusive; · = no result given; [ ] = remark or other dose. A selection: hits, their analogues and other compounds. The true share with any hit is near 6.2%. Calls follow the shape of the dose curve; as a rule, active = well fitted curve in the direction sought with a large enough effect; inconclusive = small, poorly fitted or top-dose-only effect, or another doubt; inactive = no such curve, though single readings can be large; an effect the other way counts as inactive or inconclusive. Potency is read from the fitted curve at half-maximal effect.
SMILES,HT1080 IDH1KD tx,ATXN2 expr inh,KB-V1 MDR tox,HT1080NT lethal,ATXN viability,KB-3-1 tox
COc1cc(NC(=O)CN(C)C2CCCCC2)c(C)cc1[N+](=O)[O-],22%,2%,4.1µM*,3%,i,i
O=c1sc(/C=N/Nc2ccccc2)c(Cl)n1Cc1ccccc1,13µM*,6%[11.3 µM],i,15µM*,i,i
O=C(NCc1ccccc1)C1Cc2c(-c3cccc(F)c3)ccnc2O1 (centres undefined),1.2µM*,2%,1.5µM*,?,i,4.6µM*
CCOC(=O)c1ccc(Nc2cc(C)nc(-c3ccccc3)n2)cc1,18µM*,·,?,16µM*,i,i
Cn1c(N)c(C(C[N+](=O)[O-])c2ccccc2Cl)c(=O)n(C)c1=O (centres undefined),11%,10%,i,-3%,i,i
O=C(O)c1ccccc1C(=O)NNc1ccc(F)cc1,8.2µM*,38%,i,?,i,i
O=C(Nc1cc(S(=O)(=O)N2CCOCC2)ccc1N1CCOCC1)c1cnccn1,-2%,-7%,10µM*,0%,i,i
CC(Oc1ccc(Cl)cc1Cl)c1nc(-c2ccc(NC(=O)c3cccnc3)cc2)no1 (centres undefined),7.3µM*,-20%,i,?,i,i
Cc1cc(=O)n(Cc2ccccc2)c2ccccc12,10%,·,i,-2%,i,i
CN1CCN(C2CCN(Cc3ccc(O)c4ncccc34)CC2)CC1,·,-23%,i,·,i,i
Cc1ccccc1OCC(=O)Nc1cccc(C(=O)O)c1,1%,0.17µM*,i,6%,i,i
COc1cc(NC(=O)C2CC(c3cccc(Br)c3)=NO2)cc(OC)c1OC (centres undefined),-1%,-17%,?,-4%,·,i
COc1ccc(-c2cc(C(F)(F)F)nc(-n3cc(Cl)cn3)n2)cc1,3%,-19%,23µM*,?,i,i
CC1(C)Cc2ccccc2C(Nn2cnnc2)=N1,2%,4%,i,6%,i,i
Cc1c(Cl)c(=O)oc2cc(OC(C)C)ccc12,-2%,10%,21µM*,2%,?,i
COC(=O)c1ccccc1N(C)S(=O)(=O)c1cc2c3c(c1)CCC(=O)N3CCC2,0%,4%,i,0%,i,i
CC(C)c1ccc(C2(C)NC(=O)N(CC(=O)NCC3COc4ccccc4O3)C2=O)cc1 (centres undefined),4%,-2%,16µM*,-3%,i,i
CCSc1cc(C)nc2c(-c3ccccc3)c(C)nn12,8%,4%,i,2%,i,i
O=C(c1ccco1)N1CCN(C(=O)c2ccco2)C1=S,16µM*,-34%,16µM*,?,?,12µM*
O=C(O)c1ccc(O)c2ncc(N3CCOCC3)cc12,·,-8%,·,·,·,·
COc1ccc(CN=Cc2c(O)[nH]c3ccccc23)cc1,-1%,-11%[11.3 µM],?,0%,?,i
CCN1CCN(Cc2ccc(NC(=O)c3ccc(C)c(NC(=O)c4nccn4C)c3)cc2C(F)(F)F)CC1,2%,-8%,i,5%,i,i
O=C(NCc1ccccc1)C1CCCN(S(=O)(=O)c2ccc(F)cc2)C1 (centres undefined),28%,7%,?,10%,i,i
O=C(Cn1ncc(Cl)c(Cl)c1=O)NCC1CCCCC1,?,?,i,?,·,15µM*
Cc1ccc(/C=N/NC(=O)c2cc(-c3ccc(C)o3)[nH]n2)cc1,21µM*,-5%,?,?,i,?
SMILES,HT1080 IDH1KD tx,ATXN2 expr inh,KB-V1 MDR tox,HT1080NT lethal,ATXN viability,KB-3-1 tox
CCOc1ccc2nc(N3CCCC(C(=O)NCc4ccc(C)cc4)C3)sc2c1 (centres undefined),·,·,i,·,·,i
CCc1ccc(OCCNC(=O)c2ccccc2SCc2ccc(F)cc2)cc1,-1%,-15%,18µM*,-6%,i,i
O=C(N[C@@H](Cc1ccccc1)C(=O)CCl)OCc1ccccc1,21µM*,28µM*,23µM*,6.5µM*,16µM*,?
COC(=O)C1=C(C)N(Cc2ccccc2)C(=NCc2cccc(Cl)c2)N[C@H]1c1ccccc1,-14%,?,i,-12%,35µM*,i
O=C(NCc1ccc(F)cc1)C(=O)Nc1nc(C23CC4CC(CC(C4)C2)C3)cs1,?,-23%,9.2µM*,?,i,?
CC1(C)CC(=O)C=C(N2CCNCC2)C1,-8%,1%,i,-1%,i,i
CC(=O)N1CCN(Cc2cc(=O)oc3ccccc23)CC1,2%,14%,i,1%,i,i
CC(=O)Nc1ccc(S(=O)(=O)NNC(=O)NC23CC4CC(CC(C4)C2)C3)cc1,-18%,10%,i,-7%,i,i
CN(CCOc1ccc(Cl)cc1)Cc1cccc(S(=O)(=O)N(C)C)c1,-12%,-37%,7.3µM*,0%,i,21µM*
COc1ccc(C2=Nn3c(nnc3-c3ccccc3Cl)SC2)cc1OCC1CC1,·,?,?,·,?,2.9µM*
CCOc1ccc(N(CC(=O)Nc2ccc(C)c(C)c2)S(=O)(=O)c2c(C)noc2C)cc1,·,-24%,?,·,i,?
Cc1ccc(S(=O)(=O)/N=C(\N)Nc2nc(C)c3ccccc3n2)cc1,9%,9%,9.2µM*,1%,i,i
CN(Cc1ccc(F)cc1)C(=O)c1cccc(S(=O)(=O)NCc2ccccc2)c1,-2%,-10%,i,-5%,i,i
COC(=O)c1c(OCc2ccccn2)cc(=O)n2c1CCN(Cc1cccc(C(F)(F)F)c1)CC2,·,·,·,·,i,·
COc1cc(/C=C2\N=C(c3ccccc3)NNC2=O)cc(OC)c1OC,3.3µM*,-3%,4.1µM*,4.6µM*,i,4.6µM*
COc1cc(NC(=O)CCCl)cc(-n2cnnn2)c1,-5%,0%,i,1%,i,i
